From PubChem BioAssay (Tox21)
Calls of active or inactive are those of the source. Unless noted, the call rests on the fitted dose curve; in most records, active means well fitted curve in the direction sought with a large enough effect in the repeat runs; inconclusive means weak or mixed curves; inactive means no such curve, though single readings can be large; an effect the other way counts as inactive or inconclusive.

Legend:
[1] = qHTS assay to identify small molecule antagonists of the glucocorticoid receptor (GR) signaling pathway - cell viability counter screen (AID 720693); further: nearly all actives have a fitted effect of over 55% in size
[2] = qHTS assay for identifying genotoxic compounds that show differential cytotoxicity against isogenic chicken DT40 cell lines with known DNA damage response pathways - Rad54/Ku70 mutant cell line (AID 743015); further: nearly all actives have a fitted effect of over 60% in size; further: potency means the concentration at half of the fitted maximal effect
[3] = qHTS assay to identify small molecule antagonists of the androgen receptor (AR) signaling pathway - cell viability counter screen (AID 743033; further: nearly all actives have a fitted effect of over 45% in size)
[4] = target: Androgen receptor (Homo sapiens) (UniProt P10275); assay: qHTS assay to identify small molecule antagonists of the androgen receptor (AR) signaling pathway (AID 743035; active means well fitted inhibition curve with a large enough effect in the signal ratio in the repeat runs, not every such curve was filed as active; inconclusive means weak or mixed curves, or effect the other way; inactive means no such curve, though single readings can be large or run the other way; the % refers to the signal ratio; further: potency means the concentration at half of the fitted maximal effect)
How it was run: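 In this cell-based reporter screen, compounds were tested in concentration series against R1881-activated HEK293 cells expressing beta-lactamase under UAS control; after 16 h at 37C, FRET substrate was added and fluorescence read 2 h later.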

[5] = target: Androgen receptor (Homo sapiens) (UniProt P10275); assay: qHTS assay to identify small molecule agonists of the androgen receptor (AR) signaling pathway using the MDA cell line (AID 743040; further: nearly all actives have a fitted effect of over 20% in size; further: potency means the concentration at half of the fitted maximal effect)
How it was run: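 Luciferase read-out, ONE-Glo, 30 min RT. Cells: MDA-kb2 AR-luc, MMTV promoter with AR and GR response elements. Compound exposure 16 h, 37C, 0% CO2, after 5 h pre-incubation. qHTS agonist mode.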

[6] = qHTS assay to identify small molecule antagonists of the androgen receptor (AR) signaling pathway using the MDA cell line - cell viability counter screen (AID 743041; further: nearly all actives have a fitted effect of over 45% in size)
How it was run: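 Cytotoxicity counter screen: MDA-kb2 AR-luc cells, compound + R1881, 16 h, 37C, 0% CO2; CellTiter-Fluor added at 15.5 h, fluorescence read after 30 min.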

[7] = target: Androgen receptor (Homo sapiens) (UniProt P10275); assay: qHTS assay to identify small molecule antagonists of the androgen receptor (AR) signaling pathway using the MDA cell line (AID 743042; further: nearly all actives have a fitted effect of over 55% in size)
How it was run: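 MDA-kb2 breast carcinoma cells carrying MMTV-luciferase (AR/GR responsive) were co-treated with compounds and the agonist R1881 for 16 h at 37C. Inhibition read as ONE-Glo luminescence; CellTiter-Fluor fluorescence measured in parallel for cytotoxicity.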

[8] = qHTS assay to identify small molecule antagonists of the thyroid receptor (TR) signaling pathway - cell viability counter screen (AID 743064); further: nearly all actives have a fitted effect of over 50% in size
How it was run: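 Same-well viability check: GH3.TRE-Luc cells stimulated with 1 nM T3 alongside test compound for 23.5 h, followed by CellTiter-Fluor fluorescence.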

[9] = system: thyroid hormone receptor (rat, GH3 cells); assay: qHTS assay to identify small molecule agonists of the thyroid receptor (TR) signaling pathway (AID 743066; calls by dose curve)
[10] = qHTS assay to identify small molecule antagonists of the estrogen receptor alpha (ER-alpha) signaling pathway - cell viability counter screen (AID 743074; calls by dose curve;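 further: HEK293 cells carrying ER-alpha-UAS-bla reporter stimulated with 17beta-estradiol; nearly all actives have a fitted effect of over 45% in size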)
[11] = target: Estrogen receptor (Homo sapiens) (UniProt P03372); assay: qHTS assay to identify small molecule agonists of the estrogen receptor alpha (ER-alpha) signaling pathway (AID 743075; calls by dose curve;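 further: HEK293 GripTite cells with ER-alpha and UAS-driven beta-lactamase reporter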; further: potency means the concentration at half of the fitted maximal effect)
[12] = target: Estrogen receptor (Homo sapiens) (UniProt P03372); assay: qHTS assay to identify small molecule agonists of the estrogen receptor alpha (ER-alpha) signaling pathway using the BG1 cell line (AID 743079); further: nearly all actives have a fitted effect of over 20% in size; further: potency means the concentration at half of the fitted maximal effect
[13] = qHTS assay to identify small molecule antagonists of the estrogen receptor alpha (ER-alpha) signaling pathway using the BG1 cell line - cell viability counter screen (AID 743081);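 further: compound given together with 17beta-estradiol as the ER stimulus; series mostly up to about 70 µM; nearly all actives have a fitted effect of over 45% in size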
Aromatase (Homo sapiens) = Aromatase (Homo sapiens) (UniProt P11511); assay: qHTS assay to identify aromatase inhibitors (AID 743083); further: series mostly up to about 70 µM; nearly all actives have a fitted effect of over 55% in size
[14] = qHTS assay for identifying genotoxic compounds that show differential cytotoxicity against isogenic chicken DT40 cell lines with known DNA damage response pathways - Rev3 mutant cell line (AID 743014); further: nearly all actives have a fitted effect of over 55% in size; further: potency means the concentration at half of the fitted maximal effect
[15] = qHTS assay to identify small molecule antagonists of the thyroid receptor (TR) signaling pathway (AID 743065)
How it was run: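 GH3.TRE-Luc rat pituitary cells (two TREs driving luciferase) were dosed with compound, then stimulated with 1 nM T3 (final) for 23.5 h at 37 C. ONE-Glo luminescence was the read-out, with CellTiter-Fluor fluorescence as the cytotoxicity counter-screen.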

[16] = qHTS assay to identify small molecule antagonists of the estrogen receptor alpha (ER-alpha) signaling pathway using the BG1 cell line (AID 743080; calls by dose curve;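 further: BG1 cells stimulated with 17beta-estradiol alongside compound; series mostly up to about 70 µM; nearly all actives have a fitted effect of over 25% in size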)
How it was run: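 Quantitative HTS on the Tox21 10K library: BG1 cells with endogenous ER-alpha and ERE-luciferase reporter, 17beta-estradiol stimulation, 21.5 h compound exposure, luminescence endpoint with parallel fluorescence cytotoxicity counter-read.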

[17] = qHTS assay for identifying genotoxic compounds that show differential cytotoxicity against isogenic chicken DT40 cell lines with known DNA damage response pathways - wild type cell line (AID 743012); further: nearly all actives have a fitted effect of over 60% in size; further: potency means the concentration at half of the fitted maximal effect
How it was run: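 300 wt DT40 cells/well; cpd (DMSO) pintool-transferred after ~0.5 h at 37 C/5% CO2; 40 h incubation; CellTiter-Glo added, 30 min RT; luminescence read.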

[18] = target: Androgen receptor (Homo sapiens) (UniProt P10275); assay: qHTS assay to identify small molecule agonists of the androgen receptor (AR) signaling pathway (AID 743036; active means well fitted activation curve with a large enough effect in the signal ratio in the repeat runs, with a control signal flat, not every such curve was filed as active; inconclusive means weak or mixed curves, or effect the other way; inactive means no such curve, though single readings can be large or run the other way; the % refers to the signal ratio)
How it was run: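 Agonist activity was scored by beta-lactamase reporter fluorescence in stably transfected HEK293 cells exposed to compounds for 16 h at 37C and 5% CO2. Substrate loading took 2 h at room temperature.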

[19] = target: Estrogen receptor (Homo sapiens) (UniProt P03372); assay: qHTS assay to identify small molecule antagonists of the estrogen receptor alpha (ER-alpha) signaling pathway (AID 743069; active means well fitted curve in the direction sought with a large enough effect in the signal ratio in the repeat runs, not every such curve was filed as active; inconclusive means weak or mixed curves, or effect the other way; inactive means no such curve, though single readings can be large or run the other way; the % refers to the signal ratio)
How it was run: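 Beta-lactamase FRET fluorescence is read after 2 hr at room temperature with LiveBLAzer B/G substrate. Before that, ER-alpha-bla HEK293 cells sit 4 hr after plating, then receive compound plus 17beta-estradiol and incubate 18 hr at 37C.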

Measured: Potency

Chain of Estrogen receptor (Homo sapiens) (P03372 whole entry, looked up): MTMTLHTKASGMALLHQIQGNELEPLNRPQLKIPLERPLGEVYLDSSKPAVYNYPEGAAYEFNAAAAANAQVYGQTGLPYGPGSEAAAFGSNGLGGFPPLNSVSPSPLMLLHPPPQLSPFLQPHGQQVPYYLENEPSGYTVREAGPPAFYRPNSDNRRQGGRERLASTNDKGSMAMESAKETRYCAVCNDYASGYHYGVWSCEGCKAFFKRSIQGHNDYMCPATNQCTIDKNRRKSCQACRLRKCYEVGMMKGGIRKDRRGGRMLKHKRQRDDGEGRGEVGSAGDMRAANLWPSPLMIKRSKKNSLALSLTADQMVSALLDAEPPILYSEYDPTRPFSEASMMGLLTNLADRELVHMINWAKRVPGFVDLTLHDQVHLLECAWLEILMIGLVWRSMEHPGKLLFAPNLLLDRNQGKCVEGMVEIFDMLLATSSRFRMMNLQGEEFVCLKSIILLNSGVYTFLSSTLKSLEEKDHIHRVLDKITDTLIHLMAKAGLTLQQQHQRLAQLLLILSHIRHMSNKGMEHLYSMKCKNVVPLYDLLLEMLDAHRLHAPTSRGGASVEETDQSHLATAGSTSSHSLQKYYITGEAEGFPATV
Chain of Aromatase (Homo sapiens) (P11511 whole entry, looked up): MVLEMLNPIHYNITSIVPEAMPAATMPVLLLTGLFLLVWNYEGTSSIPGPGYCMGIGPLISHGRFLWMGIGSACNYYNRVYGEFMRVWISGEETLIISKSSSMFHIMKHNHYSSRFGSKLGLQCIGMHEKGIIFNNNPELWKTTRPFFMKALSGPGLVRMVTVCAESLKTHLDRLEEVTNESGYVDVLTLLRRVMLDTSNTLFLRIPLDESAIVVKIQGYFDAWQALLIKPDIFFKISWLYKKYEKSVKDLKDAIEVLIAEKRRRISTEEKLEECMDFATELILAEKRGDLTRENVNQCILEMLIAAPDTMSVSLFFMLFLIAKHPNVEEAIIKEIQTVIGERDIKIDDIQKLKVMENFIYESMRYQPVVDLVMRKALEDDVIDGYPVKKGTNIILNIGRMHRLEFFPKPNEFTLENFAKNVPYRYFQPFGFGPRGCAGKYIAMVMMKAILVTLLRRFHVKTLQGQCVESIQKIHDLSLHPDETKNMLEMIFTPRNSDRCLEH
Chain of Androgen receptor (Homo sapiens) (P10275 whole entry, looked up): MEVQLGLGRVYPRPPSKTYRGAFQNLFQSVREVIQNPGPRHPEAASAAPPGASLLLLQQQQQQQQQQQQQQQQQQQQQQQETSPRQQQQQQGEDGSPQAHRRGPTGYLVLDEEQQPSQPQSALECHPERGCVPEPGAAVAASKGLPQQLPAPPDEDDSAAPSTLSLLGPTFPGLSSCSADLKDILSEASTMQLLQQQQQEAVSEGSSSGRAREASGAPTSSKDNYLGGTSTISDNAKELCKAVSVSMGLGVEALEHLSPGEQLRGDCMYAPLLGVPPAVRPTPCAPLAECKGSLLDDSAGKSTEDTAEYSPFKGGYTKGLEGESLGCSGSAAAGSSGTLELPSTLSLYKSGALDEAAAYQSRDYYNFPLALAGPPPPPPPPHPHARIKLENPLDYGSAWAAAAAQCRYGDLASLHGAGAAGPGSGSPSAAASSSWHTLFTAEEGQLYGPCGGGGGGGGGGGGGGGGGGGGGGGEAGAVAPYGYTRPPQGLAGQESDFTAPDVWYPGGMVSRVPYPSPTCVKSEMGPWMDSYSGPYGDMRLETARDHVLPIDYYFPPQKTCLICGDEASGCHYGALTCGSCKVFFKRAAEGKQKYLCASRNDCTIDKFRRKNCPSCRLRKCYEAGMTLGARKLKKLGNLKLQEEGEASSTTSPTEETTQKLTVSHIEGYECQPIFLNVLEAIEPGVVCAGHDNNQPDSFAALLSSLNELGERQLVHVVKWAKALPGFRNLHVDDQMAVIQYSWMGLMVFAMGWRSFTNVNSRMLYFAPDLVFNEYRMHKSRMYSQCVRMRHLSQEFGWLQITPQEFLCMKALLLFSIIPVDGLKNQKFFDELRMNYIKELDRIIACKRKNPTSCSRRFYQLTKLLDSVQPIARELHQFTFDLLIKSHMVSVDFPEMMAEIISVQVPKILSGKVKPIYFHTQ

C[C@@H]1C[C@H]2[C@@H]3C[C@H](F)C4=CC(=O)C(Cl)=C[C@]4(C)[C@@]3(F)[C@@H](O)C[C@]2(C)[C@@]1(O)C(=O)CO
inactive: [1] | [3] | [6] | [7] | [8] | [9] | [10] | [11] | [12] | [13] | Aromatase (Homo sapiens)
active: [2] 29.8 µM | [4] 3.38 µM | [5] 0.006 µM

CCOC(=O)C1=NOC(c2ccccc2)(c2ccccc2)C1
inactive: [1] | [3] | [6] | [8] | [15] | [9] | [10] | [11] | [12] | [16] | [13] | Aromatase (Homo sapiens)
active: [14] 68.6 µM

CCCCCCCCN1CCCC1=O
inactive: [1] | [14] | [3] | [8] | [15] | [9] | [10] | [13] | Aromatase (Homo sapiens)

CC[N+](CC)(CC(=O)Nc1c(C)cccc1C)Cc1ccccc1 (tested in a mixture with another compound)
active: [14] 16 µM
inactive: [1] | [2] | [3] | [6] | [8] | [10] | [13] | Aromatase (Homo sapiens)

C=C(C)C(=O)OCCOCCOCCOCCOC(=O)C(=C)C
inactive: [1] | [14] | [3] | [8] | [15] | [9] | [10] | [13] | Aromatase (Homo sapiens)

O=C(O)c1cc(C(=O)O)cc(C(=O)O)c1
inactive: [17] | [14] | [2] | [3] | [6] | [8] | [15] | [9] | [10] | [11] | [12] | [16] | [13] | Aromatase (Homo sapiens)

CCOC(=O)COc1cc(-n2ncc(C(F)(F)F)c(C)c2=O)c(F)cc1Cl
inactive: [1] | [14] | [3] | [4] | [18] | [5] | [6] | [7] | [8] | [15] | [9] | [19] | [10] | [11] | [12] | [13] | Aromatase (Homo sapiens)

CCOC(=O)c1cnc2c(cnn2CC)c1NN=C(C)C
inactive: [1] | [3] | [6] | [8] | [15] | [9] | [10] | [11] | [12] | [16] | [13] | Aromatase (Homo sapiens)

CCCCOC(=O)CCC(C)=O
inactive: [1] | [3] | [6] | [8] | [15] | [9] | [10] | [11] | [12] | [13] | Aromatase (Homo sapiens)
active: [14] 68.6 µM

c1coc(CNc2ncnc3nc[nH]c23)c1
inactive: [1] | [3] | [6] | [8] | [15] | [9] | [19] | [10] | [11] | [16] | [13] | Aromatase (Homo sapiens)
active: [2] 54.5 µM

CO[Si](C)(OC)c1ccccc1
inactive: [17] | [14] | [2] | [3] | [6] | [8] | [15] | [9] | [19] | [10] | [11] | [12] | [13] | Aromatase (Homo sapiens)

CC(C)(C)c1ccc(-c2ccc(C(C)(C)C)cc2)cc1
inactive: [1] | [4] | [18] | [5] | [6] | [7] | [8] | [15] | [9] | [19] | [10] | [11] | [12] | [13] | Aromatase (Homo sapiens)

COc1cc(C(=O)OC(COCCC(C)C)CN2CCOCC2)cc(OC)c1OC (stereo not given)
inactive: [1] | [14] | [8] | [15] | [9] | [10] | [11] | [12] | [16] | Aromatase (Homo sapiens)

O=C(O)c1cn(C2CC2)c2cc(N3CCNCC3)c(F)cc2c1=O
inactive: [1] | [3] | [6] | [8] | [15] | [9] | [10] | [11] | [12] | [16] | [13]

CC1=NN(c2cccc(S(=O)(=O)O)c2)C(=O)C1
inactive: [17] | [14] | [2] | [3] | [4] | [18] | [5] | [6] | [7] | [8] | [15] | [9] | [19] | [10] | [11] | [12] | [16] | [13] | Aromatase (Homo sapiens)

COCCOC[C@H](CC1(C(=O)NC2CCC(C(=O)O)CC2)CCCC1)C(=O)Oc1ccc2c(c1)CCC2 (stereo not given in full)
inactive: [17] | [14] | [2] | [3] | [4] | [18] | [5] | [6] | [7] | [15] | [9] | [10] | [11] | [12] | [13] | Aromatase (Homo sapiens)

CC(C)(C)C(=O)Oc1ccc(S(=O)(=O)Nc2ccccc2C(=O)NCC(=O)O)cc1
inactive: [1] | [2] | [3] | [6] | [8] | [9] | [19] | [10] | [11] | [12] | Aromatase (Homo sapiens)

CCC(C)(CN(C)C)OC(=O)c1ccccc1 (stereo not given)
inactive: [1] | [3] | [6] | [8] | [15] | [9] | [10] | [13] | Aromatase (Homo sapiens)

COc1cc2c(cc1OC)-c1cc3ccc(OC)c(OC)c3c[n+]1CC2
inactive: [1] | [3] | [8] | [10] | [13] | Aromatase (Homo sapiens)
active: [14] 49 µM

CCOC(=O)CCC(=O)OCC
active: [14] 68.5 µM
inactive: [1] | [3] | [6] | [15] | [9] | [10] | [11] | [12] | [16] | [13] | Aromatase (Homo sapiens)

CCCC[N+](C)(CCCC)CCCC
inactive: [1] | [14] | [3] | [6] | [8] | [15] | [9] | [19] | [10] | [11] | [12] | [16] | [13] | Aromatase (Homo sapiens)

Cc1ccc(C(=O)c2ccccc2)cc1
inactive: [3] | [4] | [18] | [5] | [6] | [7] | [8] | [15] | [9] | [10] | [11] | [16] | [13] | Aromatase (Homo sapiens)
active: [17] 61.1 µM | [14] 54.5 µM | [2] 68.6 µM | [12] 21.7 µM

Cc1ncc(COP(=O)(O)O)c(C=O)c1O
inactive: [1] | [2] | [3] | [6] | [8] | [9] | [19] | [11] | [12] | [16] | [13] | Aromatase (Homo sapiens)

C=COC(=O)C(C)(CC)CCC(C)C (stereo not given)
inactive: [17] | [14] | [2] | [3] | [6] | [8] | [15] | [9] | [19] | [11] | [12] | [16] | [13] | Aromatase (Homo sapiens)

CC(COc1ccccc1)NN (stereo not given)
inactive: [17] | [14] | [2] | [3] | [6] | [10] | [11] | [12] | [13] | Aromatase (Homo sapiens)

CCOc1ccccc1OCC
inactive: [17] | [14] | [3] | [6] | [8] | [15] | [9] | [10] | [13] | Aromatase (Homo sapiens)

CC(C)(C)OC(=O)c1cccc(N)c1
active: [11] 56.4 µM [inconclusive] | [12] 31.4 µM
inactive: [17] | [14] | [3] | [6] | [8] | [15] | [9] | [19] | [10] | [13] | Aromatase (Homo sapiens)

CCC1C(=O)OCC1Cc1cncn1C (stereo not given)
inactive: [17] | [14] | [3] | [6] | [8] | [15] | [9] | [19] | [10] | [11] | [12] | [13] | Aromatase (Homo sapiens)

O=C(c1ccccc1O)c1ccccc1O
inactive: [17] | [3] | [5] | [15] | [9] | [10] | [11] | [12] | [16] | [13]
